{"source": "PubChem BioAssay (NCATS)", "key": {"[1]": {"experiment": "HepG2 cells viability qHTS for Zika virus inhibitors (AID 1347168)", "procedure,_shortened": "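Counter-screen for cytotoxicity of hits from NS2B-NS3 protease qHTS. Overnight-attached cells (2.5 x 10^5 cells/mL, DMEM/4% FBS) were dosed in titration, incubated 24 to 48 hours, then assayed by CellTiter Glo.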"}, "[2]": {"experiment": "Tertiary RLuc qRT-PCR qHTS assay for Zika virus inhibitors (AID 1347169); note: nearly all actives have a fitted effect of over 55% in size; note: potency is the fitted concentration of half-maximal effect; for activity change, negative = inhibition: top concentration of the series differs between compounds", "procedure,_shortened": "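Orthogonal cell-based readout: luminescence measured 1-1.5 hrs after adding live-cell Renilla substrate to Vero cells that had been infected with ZIKV-RLuc (MOI 1-2) post-compound, incubated 48-72 hrs at 37 degrees C.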"}, "[3]": {"experiment": "OV-KATE Cancer Cell Toxicity qHTS against the NCATS CANVASS Library (AID 1347345)", "procedure,_shortened": "(§1)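 Following a 4 h pre-incubation of 1000 seeded cells, compounds were pinned in an 11-pnt dilution series and left for 72 h; viability then came from CellTiter-Glo.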"}, "[4]": {"experiment": "OV-SAHO Cancer Cell Toxicity qHTS against the NCATS CANVASS Library (AID 1347348)", "procedure,_shortened": "as §1"}, "[5]": {"experiment": "SW1088 Cancer Cell Toxicity qHTS against the NCATS CANVASS Library (AID 1347350)", "procedure,_shortened": "as §1"}, "[6]": {"experiment": "U-118MG Cancer Cell Toxicity qHTS against the NCATS CANVASS Library (AID 1347351)", "conditions": "outcome: at 38.3 µM (top of the series)", "procedure,_shortened": "as §1"}, "[7]": {"experiment": "COV-362 Cancer Cell Toxicity qHTS against the NCATS CANVASS Library (AID 1347352)", "procedure,_shortened": "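Cells were seeded at 1000 per well and allowed to settle 4 hours at 37 degrees C before pin transfer of compounds as an 11-point series. Viability was read by CellTiter-Glo luminescence after 72 hours' exposure.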"}, "[8]": {"experiment": "UWB1.289 Cancer Cell Toxicity qHTS against the NCATS CANVASS Library (AID 1347347)", "procedure,_shortened": "as §1"}, "[9]": {"experiment": "Panc-1005 Cancer Cell Toxicity qHTS against the NCATS CANVASS Library (AID 1347349)", "procedure,_shortened": "as §1"}, "[10]": {"experiment": "HPAF-II Cancer Cell Toxicity qHTS against the NCATS CANVASS Library (AID 1347346)", "procedure,_shortened": "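HPAF-II cells were seeded at 1000 cells/well, allowed to settle for 4 h at 37 degrees C, then exposed to compounds in an 11-point series for 72 h. Viability was read by CellTiter-Glo luminescence.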"}}, "note": "Inconclusive results are not listed. A call without a number means that no potency is given here. Values without a mark were called inactive. Active and inactive are the calls of the source. Calls come from the whole dose curve; as a rule, active = well fitted curve in the direction sought with a large enough effect; inconclusive = small, poorly fitted or top-dose-only effect, or another doubt; inactive = no such curve, though single readings can be large; an effect the other way counts as inactive or inconclusive. Where a SMILES comes first, the peptide text is derived from it. The star is where a group is joined. Hexanoyl = CCCCCC(=O)*; note: potency is the fitted concentration of half-maximal effect"}
{"molecule": "COc1cccc(OC)c1-c1cc(C(=O)N[C@@H](CC(C)C)C(=O)O)nn1-c1ccnc2cc(Cl)ccc12", "values": [{"measurement": "outcome", "setting": "[1]", "value": "inactive"}, {"measurement": "Potency", "setting": "[2]", "value": "inactive"}]}
{"molecule": "CO[C@H]1c2cc(C(C)C)c(O)c(O)c2[C@@]23CCCC(C)(C)C2[C@@H]1OC3=O", "note": "(some centres undefined)", "values": [{"measurement": "Potency", "setting": "[2]", "value": "inactive"}]}
{"molecule": "CC1(C)CC[C@]2(C(=O)O)CC[C@]3(C)C(=CCC4[C@@]5(C)CC[C@H](O[C@@H]6O[C@H](C(=O)O)[C@@H](O)[C@H](O)[C@H]6O)C(C)(C)C5CC[C@]43C)C2C1", "note": "(some centres undefined)", "values": [{"measurement": "Potency", "setting": "[2]", "value": "9.79 µM (active)"}]}
{"molecule": "O=C(/C=C/C=C/c1ccc2c(c1)OCO2)N1CCCCC1", "values": [{"measurement": "outcome", "setting": "[3]", "value": "inactive"}, {"measurement": "outcome", "setting": "[4]", "value": "inactive"}, {"measurement": "Potency", "setting": "[5]", "value": "inactive"}, {"measurement": "outcome", "setting": "[6]", "value": "inactive"}, {"measurement": "outcome", "setting": "[7]", "value": "inactive"}]}
{"molecule": "CC(=O)O[C@H]1C[C@@]2(C)[C@@H](CC[C@H]3[C@@]4(C)C=CC(=O)[C@@H](C)[C@@H]4[C@H](OC(C)=O)C(=O)[C@@]32C)/C1=C(\\CCC=C(C)C)C(=O)O", "values": [{"measurement": "outcome", "setting": "[3]", "value": "inactive"}, {"measurement": "outcome", "setting": "[8]", "value": "inactive"}, {"measurement": "outcome", "setting": "[4]", "value": "inactive"}, {"measurement": "outcome", "setting": "[9]", "value": "inactive"}, {"measurement": "outcome", "setting": "[6]", "value": "inactive"}, {"measurement": "outcome", "setting": "[7]", "value": "inactive"}]}
{"molecule": "C/C(=C\\CC/C(C)=C/CC[C@]1(C)CCc2cc(O)cc(C)c2O1)CC/C=C(\\C)C(=O)O", "values": [{"measurement": "outcome", "setting": "[1]", "value": "inactive"}, {"measurement": "Potency", "setting": "[2]", "value": "inactive"}, {"measurement": "outcome", "setting": "[3]", "value": "inactive"}, {"measurement": "outcome", "setting": "[10]", "value": "inactive"}, {"measurement": "outcome", "setting": "[8]", "value": "inactive"}, {"measurement": "outcome", "setting": "[4]", "value": "inactive"}, {"measurement": "outcome", "setting": "[9]", "value": "inactive"}, {"measurement": "Potency", "setting": "[5]", "value": "18.8 µM (active)"}, {"measurement": "outcome", "setting": "[6]", "value": "inactive"}, {"measurement": "outcome", "setting": "[7]", "value": "inactive"}]}
{"molecule": "COc1cc2c(c(OC)c1O)C(c1ccc(O)cc1)C1C(=O)OC3C(COC(=O)C1=C2)OC(CO)(OC1OC(COC(=O)/C=C/c2ccc(OC4OC(C)C(O)C(O)C4O)cc2)C(O)C(O)C1O)C3O", "note": "(centres undefined)", "values": [{"measurement": "Potency", "setting": "[2]", "value": "inactive"}]}
{"molecule": "O=C(/C=C/c1ccccc1)OC[C@H]1O[C@@H](OC(=O)c2cc(O)c(O)c(O)c2)[C@H](O)[C@@H](O)[C@@H]1O", "values": [{"measurement": "Potency", "setting": "[2]", "value": "inactive"}]}
{"molecule": "CC1(C)[C@H]2C[C@H](C/C=C\\CCCC(=O)O)[C@@H](NC(=O)c3csc4ccc(O)cc34)[C@@H]1C2", "values": [{"measurement": "Potency", "setting": "[2]", "value": "inactive"}]}
{"molecule": "COc1ccc(C2C(C(=O)O)C(C(=O)O)C2c2ccc(OC)cc2O[C@@H]2O[C@H](CO)[C@@H](O)[C@H](O)[C@H]2O)c(O[C@@H]2O[C@H](CO)[C@@H](O)[C@H](O)[C@H]2O)c1", "note": "(some centres undefined)", "values": [{"measurement": "Potency", "setting": "[2]", "value": "inactive"}]}
{"molecule": "O=C(O)C1(c2ccc(-c3ccc(Cl)c(Cl)c3)c(F)c2)CC1", "values": [{"measurement": "outcome", "setting": "[1]", "value": "inactive"}, {"measurement": "Potency", "setting": "[2]", "value": "inactive"}]}
{"molecule": "COc1cc(CCCO)ccc1O[C@@H]1O[C@H](CO)[C@@H](O)[C@H](O)[C@H]1O", "values": [{"measurement": "Potency", "setting": "[2]", "value": "inactive"}]}
{"molecule": "CCC(C)/C=C(C)/C=C/C1=CC2=CC(=O)C(C)(O)C(OC(C)=O)C2CO1", "note": "(centres undefined)", "values": [{"measurement": "Potency", "setting": "[2]", "value": "inactive"}]}
{"molecule": "O=C1NC(=O)/C(=C/c2cccc(C(F)(F)F)c2)S1", "values": [{"measurement": "outcome", "setting": "[1]", "value": "inactive"}, {"measurement": "Potency", "setting": "[2]", "value": "18.6 µM (active)"}]}
{"molecule": "CC(C)=CCC[C@@](C)(O)[C@H]1CC[C@]2(C)[C@@H]1[C@H](O)CC1[C@@]3(C)CC[C@H](O[C@@H]4O[C@H](CO)[C@@H](O)[C@H](O)[C@H]4O[C@@H]4O[C@H](CO)[C@@H](O)[C@H](O)[C@H]4O)C(C)(C)[C@@H]3CC[C@]12C", "note": "(some centres undefined)", "values": [{"measurement": "Potency", "setting": "[2]", "value": "inactive"}]}
{"molecule": "CCCCCC(=O)N1CCC[C@H]1C(=O)N[C@@H](Cc1ccc(O)cc1)C(=O)OC", "note": "(Hexanoyl-Pro-Tyr-OMe)", "values": [{"measurement": "Potency", "setting": "[2]", "value": "inactive"}]}
{"molecule": "O=C(O)CC/C=C\\C[C@H]1CO[C@@H](c2ccccc2Cl)O[C@H]1c1ccccc1O", "values": [{"measurement": "Potency", "setting": "[2]", "value": "inactive"}]}
{"molecule": "Cc1ccccc1NC(=O)Nc1ccc(CN2C(=O)N([C@@H](CC(C)C)C(=O)N[C@@H](CC(=O)O)c3ccccc3)C(=O)C2(C)C)cc1", "values": [{"measurement": "outcome", "setting": "[1]", "value": "inactive"}, {"measurement": "Potency", "setting": "[2]", "value": "inactive"}]}
{"molecule": "CC1=C2CC3C(CCC3(C)O)C(C)(O)CC2OC1=O", "note": "(centres undefined)", "values": [{"measurement": "Potency", "setting": "[2]", "value": "inactive"}]}
{"molecule": "CSCC[C@H](NC(=O)[C@H](CO)NC(=O)[C@H](CCC(=O)O)NC(C)=O)C(=O)N[C@H](C=O)CC(=O)O", "note": "(Ac-ESMD-aldehyde)", "values": [{"measurement": "activity change, negative = inhibition", "setting": "[2]", "value": "-0.374% [at 5.25 µM]"}]}
{"molecule": "CC(C)c1ccc2c(c1)CCC1[C@](C)(C(=O)O)CCC[C@]21C", "note": "(some centres undefined)", "values": [{"measurement": "outcome", "setting": "[3]", "value": "inactive"}, {"measurement": "outcome", "setting": "[10]", "value": "inactive"}, {"measurement": "outcome", "setting": "[8]", "value": "inactive"}, {"measurement": "outcome", "setting": "[4]", "value": "inactive"}, {"measurement": "outcome", "setting": "[9]", "value": "inactive"}, {"measurement": "Potency", "setting": "[5]", "value": "inactive"}, {"measurement": "outcome", "setting": "[6]", "value": "inactive"}, {"measurement": "outcome", "setting": "[7]", "value": "inactive"}]}
{"molecule": "C=C1C2CCC3CC2(CC(O)C2(O)C1CC(OC1OC(CO)C(O)C(O)C1O)C2(C)C)CC3(C)O", "note": "(centres undefined)", "values": [{"measurement": "outcome", "setting": "[1]", "value": "inactive"}, {"measurement": "Potency", "setting": "[2]", "value": "inactive"}]}
{"molecule": "C/C=C/C=C/C=C/C(=O)O[C@@H]1[C@@H](OC)C2=C(C(=O)N(C(CCC(=O)O)C(=O)O)C2)[C@@]2(C)CCCC(C)(C)[C@H]12", "note": "(some centres undefined)", "values": [{"measurement": "outcome", "setting": "[1]", "value": "inactive"}, {"measurement": "Potency", "setting": "[2]", "value": "inactive"}]}
